Among the data in PubChem BioAssay (NCI) are growth values, retold here.

Holding throughout (assay): NCI-60 one-dose screen, 48 h (100 = growth as untreated, 0 = no growth, -100 = all killed)
In one test the test system is HCT-15 colon. Conditions: 10 µM unless noted.
Another test has as its system HT29 colon. The following applies: 10 µM unless noted.
Another test has as its system SNB-75 CNS. Conditions: 10 µM unless noted.
For another test, the system named is SNB-19 CNS. The following applies: 10 µM unless noted.
The next test relates to U251 CNS. Conditions: 10 µM unless noted.
For a further test, the system named is PC-3 prostate. The following applies: 10 µM unless noted.
For another test, the system named is SK-MEL-5 melanoma. The following applies: 10 µM unless noted.
The test system of the next test is UACC-62 melanoma. The following applies: 10 µM unless noted.
The next test deals with LOX IMVI melanoma. The following applies: 10 µM.
The test system of another test is SK-MEL-28 melanoma. Conditions: 10 µM unless noted.
The subject of a further test is SK-MEL-2 melanoma. The following applies: 10 µM unless noted.
For another test, the system named is EKVX NSCLC. Conditions: 10 µM unless noted.
In another test the test system is SN12C renal. Conditions: 10 µM unless noted.
In a further test the test system is UO-31 renal. Conditions: 10 µM unless noted.
The test system of a further test is ACHN renal. Conditions: 10 µM unless noted.
Another test concerns A498 renal. The following applies: 10 µM unless noted.
A further test deals with CCRF-CEM leukemia. Conditions: 10 µM unless noted.
In the next test the test system is MOLT-4 leukemia. Conditions: 10 µM unless noted.
The test system of the next test is TK-10 renal. Conditions: 10 µM unless noted.
For the next test, the system named is CAKI-1 renal. Conditions: 10 µM unless noted.

The panel holds about 83,000 compounds, 20% with a hit somewhere; the sample as a whole holds those more often.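 Method: cells in 96-well plates; compound added at one concentration; 48 h incubation; percent growth measured; values under 10 scored active.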 A number with no mark means an inactive call. Calls of active or inactive are those of the source.

As to `CCCCCCCCCCCCCCCc1ccc(C(=O)C[n+]2ccccc2)cc1`, the growth in the test with HCT-15 colon was -48.6% (active); in the test on HT29 colon, -39.3% (active); with SNB-75 CNS, -55% (active); with SNB-19 CNS it was -84.1% (active); in the test with U251 CNS it was -42.2% (active); with PC-3 prostate it was -90.7% (active). The growth in the test on SK-MEL-5 melanoma was -31.6% (active); with UACC-62 melanoma, -27.6% (active); in the test on LOX IMVI melanoma, -55.9% (active); in the test on SK-MEL-28 melanoma it was -14.5% (active); in the test with SK-MEL-2 melanoma it was -80.9% (active); with EKVX NSCLC, -51.6% (active). Moreover, the growth with SN12C renal is -60.7% (active); in the test on UO-31 renal, -97.2% (active); in the test with ACHN renal, -49.3% (active); in the test on A498 renal it was 41.1%; in the test on CCRF-CEM leukemia, -62.1% (active); with MOLT-4 leukemia, -76.3% (active).
Turning to `CCCCCCCCCCCCCCCCCC[S+](C)CC` (stereo unspecified), the growth is 38.8% in the test on HCT-15 colon; 4.75% (active) with HT29 colon; -25.1% (active) in the test on SNB-75 CNS; 8.74% (active) with SNB-19 CNS; -57.5% (active) in the test on U251 CNS; 36.3% in the test with PC-3 prostate. For the same molecule, the growth with SK-MEL-5 melanoma was -99.1% (active); in the test on UACC-62 melanoma, 19.3%; with LOX IMVI melanoma, -51.6% (active); in the test with SK-MEL-28 melanoma, 48.6%; in the test on SK-MEL-2 melanoma, 48.1%; with EKVX NSCLC it was 91.7%. Moreover, the growth in the test on SN12C renal was 25.7%; in the test with UO-31 renal, 59.6%; with TK-10 renal, 9.52% (active); in the test on ACHN renal it was 16.2%; in the test with CAKI-1 renal it was 66.5%; with A498 renal it was 63.2%. The growth in the test with CCRF-CEM leukemia was 14.6%; in the test on MOLT-4 leukemia, -4.95% (active).
Regarding `COc1cc([C@@H]2c3cc4c(cc3[C@H](OC3OC5COC(c6ccccc6)OC5C(O)C3O)[C@H]3COC(=O)[C@H]23)OCO4)cc(OC)c1OC` (stereo partly specified), the growth with HCT-15 colon is 41.1%; with HT29 colon it was 23.2%; with SNB-75 CNS it was 75.9%; in the test on SNB-19 CNS, 79.9%; with U251 CNS it was 55.8%; with PC-3 prostate, 8.28% (active). The growth in the test on SK-MEL-5 melanoma was -33.3% (active); with UACC-62 melanoma it was 79.4%; in the test on LOX IMVI melanoma it was 30.2%; in the test with SK-MEL-28 melanoma, 58.3%; in the test with SK-MEL-2 melanoma, 2.6% (active); with EKVX NSCLC it was 74.7%. The growth with SN12C renal was 41.8%; with UO-31 renal, 35.2%; in the test with ACHN renal, 32.6%; in the test with CAKI-1 renal, 31%; in the test with A498 renal, 26.2%; in the test with CCRF-CEM leukemia, 16.2%. For the same molecule, in the test on MOLT-4 leukemia, the growth was -7.44% (active).
Regarding `CC1(C)N=c2cc3c(cc2N1c1ccc(Cl)cc1)=Nc1ccccc1N3c1ccc(Cl)cc1`, the growth in the test on HCT-15 colon was 33.2%; in the test on HT29 colon it was 60.4%; in the test with SNB-75 CNS, 1.77% (active); in the test on SNB-19 CNS it was 66.5%; in the test with U251 CNS, 39.3%; with PC-3 prostate it was 7.55% (active). The growth was 37.8% in the test on SK-MEL-5 melanoma; 69.1% in the test with UACC-62 melanoma; 40.5% with LOX IMVI melanoma; 86.6% in the test on SK-MEL-28 melanoma; -1.35% (active) in the test with SK-MEL-2 melanoma; 52.9% with EKVX NSCLC. Moreover, the growth in the test on SN12C renal was 75.7%; in the test with UO-31 renal it was -37.1% (active); in the test with TK-10 renal it was 65.2%; in the test with ACHN renal it was 40.2%; in the test on CAKI-1 renal, 44.2%; in the test with A498 renal it was 26.7%. Moreover, the growth in the test with CCRF-CEM leukemia is -25.3% (active); in the test with MOLT-4 leukemia it was -32.2% (active).
`c1ccc(-c2cccc(-c3ccccn3)n2)nc1`: the growth is 28% in the test with HCT-15 colon; 26% in the test with HT29 colon; 49% in the test on SNB-75 CNS; 27.9% in the test on SNB-19 CNS; 14.5% with U251 CNS; 31.2% in the test with PC-3 prostate. The growth with SK-MEL-5 melanoma was -50.8% (active); in the test on UACC-62 melanoma it was 3.51% (active); in the test on LOX IMVI melanoma it was -0.708% (active); in the test on SK-MEL-28 melanoma, 33%; with SK-MEL-2 melanoma it was 16.6%; in the test with SN12C renal it was 10.5%. Further, the growth was 9.63% (active) in the test on UO-31 renal; 32.9% with TK-10 renal; 14% in the test with ACHN renal; 44.2% in the test with A498 renal; 5.02% (active) with CCRF-CEM leukemia; 3.3% (active) in the test on MOLT-4 leukemia.
For the molecule `CCCCCCCCCCCCCCCCCC1=NCCCN1CCO`, the growth with HCT-15 colon is 94%; in the test on HT29 colon, 101%; with SNB-75 CNS, 105%; in the test with SNB-19 CNS it was 101%; in the test with U251 CNS, 98.2%; in the test with PC-3 prostate it was 95.9%. In addition, the growth in the test on SK-MEL-5 melanoma was 103%; in the test with UACC-62 melanoma, 111%; in the test with LOX IMVI melanoma it was 96.4%; in the test with SK-MEL-28 melanoma, 108%; in the test on SK-MEL-2 melanoma, 111%; in the test with SN12C renal it was 96.8%. The growth with UO-31 renal was 93.4%; in the test on TK-10 renal it was 116%; in the test with ACHN renal it was 112%; in the test on CAKI-1 renal, 105%; in the test with CCRF-CEM leukemia it was 97.4%; with MOLT-4 leukemia, 102%.
As to `Cc1nc([N+](=O)[O-])c(Sc2nncc(-c3ccccc3)n2)n1C`, the growth in the test on HCT-15 colon is 68%; in the test on HT29 colon, 84.5%; in the test with SNB-75 CNS, 76.6%; in the test with SNB-19 CNS it was 116%; in the test on U251 CNS it was 79.4%; with PC-3 prostate, 98.1%. The growth in the test with SK-MEL-5 melanoma was 96%; in the test on UACC-62 melanoma, 82.2%; in the test on LOX IMVI melanoma, 82.2%; with SK-MEL-28 melanoma it was 89.1%; in the test with SK-MEL-2 melanoma, 95.4%; in the test with SN12C renal, 86.8%. In addition, the growth in the test with UO-31 renal is 60.3%; in the test with TK-10 renal, 74.4%; with ACHN renal it was 62.6%; in the test on CAKI-1 renal, -3.06% (active); in the test on A498 renal it was 107%; in the test with CCRF-CEM leukemia, 45.1%. Besides, the growth in the test on MOLT-4 leukemia was 65.7%.
For `COC(=O)[C@]1(C)CCC[C@]2(C)c3ccc(C(C)C)cc3C(=O)[C@@H](Br)[C@@H]12`, the growth in the test on HCT-15 colon is 69.6%; with HT29 colon, 76.2%; in the test with SNB-75 CNS, 80.4%; with SNB-19 CNS, 98.3%; with U251 CNS, 91.1%; with PC-3 prostate it was 86.8%. Also, the growth with SK-MEL-5 melanoma was 90.4%; with UACC-62 melanoma it was 90.6%; in the test on LOX IMVI melanoma, 79.7%; in the test on SK-MEL-28 melanoma, 100%; in the test on SK-MEL-2 melanoma, 103%; in the test with SN12C renal, 96.1%. Moreover, the growth with UO-31 renal is 69.5%; with TK-10 renal, 102%; with ACHN renal it was 92.6%; in the test on CAKI-1 renal, 89%; in the test with A498 renal, 109%; with CCRF-CEM leukemia, 70.9%. Also, in the test with MOLT-4 leukemia, the growth was 60.1%.
